Assay outcomes (PubChem BioAssay)
JMJD2E inh – JMJD2E (human) inhibition | B2RXH2 | JMJD2E catalytic domain, FDH-coupled NADH fluorescence (FDH is formaldehyde dehydrogenase) | Potency, µM (highest dose often 57.1 µM), usual class: inhibitors | actives 1.6% (n = 230,000); note: nearly all actives have a fitted effect of over 50% in size
PNC assembly inh – blocks assembly of the perinucleolar compartment | PC3M PTB-GFP, PNC prevalence imaging, 16 h; hits give low values | actives 3.1% (n = 140,000) | activity change (PNC), negative = inhibition, % at 10 µM | AID 2417;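 active = readout at or below -70, meaning at least 70% loss of cells showing the perinucleolar compartment, a nuclear body marking cancer cells; inconclusive = readout between -30 and a set limit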
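Compounds are pinned in duplicate onto adhered PC3M cells stably expressing GFP-tagged PTB and incubated 16 h at 37 C. Cells are then fixed, nuclei stained with Hoechst, and PNC-positive cells counted.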
HPGD inh – inhibitors of human 15-hydroxyprostaglandin dehydrogenase (HPGD); Potency, µM, usual class: inhibitors; P15428; actives 4.3% (n = 150,000); purified HPGD, NADH fluorescence kinetic, PGE2 substrate
Target sequence (P15428 whole entry, looked up): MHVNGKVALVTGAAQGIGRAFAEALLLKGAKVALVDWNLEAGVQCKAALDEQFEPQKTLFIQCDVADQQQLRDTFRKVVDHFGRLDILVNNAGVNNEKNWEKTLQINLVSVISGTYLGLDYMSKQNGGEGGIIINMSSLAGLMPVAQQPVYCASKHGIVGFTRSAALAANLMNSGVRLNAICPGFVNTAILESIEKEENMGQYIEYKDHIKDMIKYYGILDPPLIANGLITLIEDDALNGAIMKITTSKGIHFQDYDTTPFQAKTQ
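20 nM HPGD preincubated 15 min at room temperature with compound in 50 mM Tris-HCl pH 8, 0.01% Tween 20. Started with 1 mM NAD+ and 30 uM prostaglandin E2; NADH fluorescence (360/450 nm) read 5 times over 30-s intervals, last minus first.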
ALDH1A1 inh – inhibitors of human aldehyde dehydrogenase 1A1 | AID 1030 | Potency, µM (highest dose often 75.3 µM), actives largely listed as inhibitors | actives 7.3% (n = 220,000) | Purified ALDH1A1, NADH fluorescence, propionaldehyde substrate
Numbers stand for hits; – = inactive; ? = inconclusive; · = no result given; [ ] = remark or other dose. Most compounds without a hit are left out; they make up all but 11% or so of the library. Unless noted, calls come from the whole dose curve; as a rule, active = well fitted inhibition curve with a large enough effect (not every such curve was filed as active); inconclusive = small, poorly fitted or top-dose-only effect, or another doubt; inactive = no such curve, though single readings can be large or run the other way.

SMILES | JMJD2E inh | PNC assembly inh | HPGD inh | ALDH1A1 inh
CC(=O)Nc1cc(OC(=O)c2ccco2)cc(OC(=O)c2ccco2)c1 | – | – | – | –
Cc1ccccc1NC(=O)COc1ccc2oc(=O)cc(C)c2c1 | – | · | · | ?
CCOC(=O)C(=O)Nc1sc(C(=O)N(CC)CC)c(C)c1C#N | – | · | · | –
COc1cc(OC)nc(NC(=O)COC(=O)c2cccc(Cl)c2)n1 | – | · | · | –
COC(=O)c1c(NC(=O)CN2CCN(Cc3ccc4c(c3)OCO4)CC2)sc(C)c1C | – | – | – | 13µM
CCCc1nc(N2CCOCC2)c2sc(=S)n(-c3ccccc3)c2n1 | – | – | – | 10µM
O=C1CCSc2cccc3cccc(c23)N1 | – | – | – | –
COc1ccc(CCN2C(=O)CC(NCc3ccc4c(c3)OCO4)C2=O)cc1OC (stereo unspecified) | – | – | – | 25µM
O=C(Cc1cccs1)Nc1nnc(SCC(=O)N2CCCCC2)s1 | – | ? | – | –
CCN1CN(Cc2ccco2)CNC1=S | – | -82 | – | –
CC1CCN(C(=S)c2ccc([N+](=O)[O-])cc2)CC1 | – | – | 22.4µM | ?
Cc1cccc(C)c1OCCCCCNCCO | – | – | – | 20µM
O=C(CN1CCN(Cc2ccccc2)CC1)NCCNc1ccc([N+](=O)[O-])cn1 | – | · | · | 9.46µM
COc1cc(C(=O)Nc2nnc(C3CC3)s2)ccc1OCc1c(C)noc1C | ? | · | · | –
Cn1c(=S)n(C)c2ccccc21 | – | · | · | –
CC1=NN(c2ccc(C(=O)O)cc2)C(=O)/C1=C\c1ccc(OC(=O)c2cccs2)cc1 | 3.16µM | · | · | 2.24µM
O=C(C1CC1)N(Cc1ccco1)c1nc(-c2ccccc2)cs1 | – | – | – | 6.3µM
Fc1cccc(NC(=S)N2CCCC2)c1 | – | – | – | –
CC(C)Nc1nc(Cl)nc(N(C#N)CN2C(=O)c3ccccc3C2=O)n1 | – | – | – | ?
O=C(NC(c1ccccc1)c1ccccc1)c1cccc(S(=O)(=O)NCc2ccccc2)c1 | – | – | – | 4.5µM
O=C(/C=C/c1ccc(-c2ccccc2[N+](=O)[O-])o1)c1ccc(Br)cc1 | – | ? | – | 7.08µM
COCCNC(=S)N/N=C1\CC(C)CC(C)(C)C1 (stereo unspecified) | ? | · | · | 8.9µM
COc1ccc(OC)c(Nc2nc(=O)c3cccnc3s2)c1 | – | · | · | 2µM
CCCCN(CC)CCCNC(=O)C1CCN(c2ncnc3c2sc2cccc(F)c23)CC1 | – | · | · | ?
COc1ccc(S(=O)(=O)/N=C2/NC(=O)/C(=C/c3ccco3)S2)cc1 | ? | – | ? | 22µM
SMILES | JMJD2E inh | PNC assembly inh | HPGD inh | ALDH1A1 inh
Cc1ccc(O)c(C(=O)c2cc(C#N)c(=O)n(-c3nccs3)c2)c1 | ? | · | · | 8.9µM
CNc1ccccc1C(=O)OCC(C)=O | ? | – | ? | –[13.5 µM]
CNC(=O)c1c(C)noc1C | – | · | · | –
O=C1CCC[C@@H]2CC(NCc3ccc(Cl)c(Cl)c3)C[C@@H]3CCN1[C@H]23 (stereo partly specified) | · | · | – | –
CC1CCN(c2c(NCC3CCC(C(=O)N4CCCCC4)CC3)c(=O)c2=O)CC1 (stereo unspecified) | – | – | 0.5µM | –
Cc1ccc(CC2CC(=O)N(CCc3ccccc3)C2=O)cc1 (stereo unspecified) | – | · | · | –
Cc1ccccc1NC(=S)NCc1cccn1C | – | – | – | –
Cc1ccc(S(=O)(=O)/N=C2/NC(=O)/C(=C/c3ccccn3)S2)cc1 | – | · | · | –
COc1ccc(C2SCCN2C(=S)Nc2cccc(C(F)(F)F)c2)cc1 (stereo unspecified) | – | -82 | – | –
O=C1c2oc3ccccc3c(=O)c2C(c2cccnc2)N1CCCN1CCOCC1 (stereo unspecified) | – | – | – | –
COC(=O)c1ccc(C(NC(=O)OCc2ccccc2)/C(C)=C/[C@@H](C)C(=O)NCCc2c[nH]c3ccc(OC)cc23)cc1 (stereo partly specified) | – | · | – | –
CC(C)OC(=O)c1ccc(NC(=O)Cn2c(-c3nonc3N)nc3ccccc32)cc1 | – | – | – | 22.4µM
Cc1sc2ncn(-n3c(C)ccc3C)c(=O)c2c1C | – | – | – | –
Clc1ccc(-c2nnc3sc(-c4ccccn4)nn23)cc1 | – | ? | – | –
CCc1ccc(-c2csc(NC(=O)COC(=O)CCc3nc4ccccc4s3)n2)cc1 | – | – | – | –
